{
  "source": "PubChem BioAssay",
  "note": "Unmarked numbers belong to inactive results. Activity calls are given as the source filed them. Unless noted, no stated cut-off is given here; in the data, active means inhibition above about 30%; inactive means the rest.",
  "data": [
    {"molecular_target": "Nuclear receptor coactivator 3 (Homo sapiens) (UniProt Q9Y6Q9)", "sequence (Q9Y6Q9 whole entry, looked up, the tested form may be a part)": "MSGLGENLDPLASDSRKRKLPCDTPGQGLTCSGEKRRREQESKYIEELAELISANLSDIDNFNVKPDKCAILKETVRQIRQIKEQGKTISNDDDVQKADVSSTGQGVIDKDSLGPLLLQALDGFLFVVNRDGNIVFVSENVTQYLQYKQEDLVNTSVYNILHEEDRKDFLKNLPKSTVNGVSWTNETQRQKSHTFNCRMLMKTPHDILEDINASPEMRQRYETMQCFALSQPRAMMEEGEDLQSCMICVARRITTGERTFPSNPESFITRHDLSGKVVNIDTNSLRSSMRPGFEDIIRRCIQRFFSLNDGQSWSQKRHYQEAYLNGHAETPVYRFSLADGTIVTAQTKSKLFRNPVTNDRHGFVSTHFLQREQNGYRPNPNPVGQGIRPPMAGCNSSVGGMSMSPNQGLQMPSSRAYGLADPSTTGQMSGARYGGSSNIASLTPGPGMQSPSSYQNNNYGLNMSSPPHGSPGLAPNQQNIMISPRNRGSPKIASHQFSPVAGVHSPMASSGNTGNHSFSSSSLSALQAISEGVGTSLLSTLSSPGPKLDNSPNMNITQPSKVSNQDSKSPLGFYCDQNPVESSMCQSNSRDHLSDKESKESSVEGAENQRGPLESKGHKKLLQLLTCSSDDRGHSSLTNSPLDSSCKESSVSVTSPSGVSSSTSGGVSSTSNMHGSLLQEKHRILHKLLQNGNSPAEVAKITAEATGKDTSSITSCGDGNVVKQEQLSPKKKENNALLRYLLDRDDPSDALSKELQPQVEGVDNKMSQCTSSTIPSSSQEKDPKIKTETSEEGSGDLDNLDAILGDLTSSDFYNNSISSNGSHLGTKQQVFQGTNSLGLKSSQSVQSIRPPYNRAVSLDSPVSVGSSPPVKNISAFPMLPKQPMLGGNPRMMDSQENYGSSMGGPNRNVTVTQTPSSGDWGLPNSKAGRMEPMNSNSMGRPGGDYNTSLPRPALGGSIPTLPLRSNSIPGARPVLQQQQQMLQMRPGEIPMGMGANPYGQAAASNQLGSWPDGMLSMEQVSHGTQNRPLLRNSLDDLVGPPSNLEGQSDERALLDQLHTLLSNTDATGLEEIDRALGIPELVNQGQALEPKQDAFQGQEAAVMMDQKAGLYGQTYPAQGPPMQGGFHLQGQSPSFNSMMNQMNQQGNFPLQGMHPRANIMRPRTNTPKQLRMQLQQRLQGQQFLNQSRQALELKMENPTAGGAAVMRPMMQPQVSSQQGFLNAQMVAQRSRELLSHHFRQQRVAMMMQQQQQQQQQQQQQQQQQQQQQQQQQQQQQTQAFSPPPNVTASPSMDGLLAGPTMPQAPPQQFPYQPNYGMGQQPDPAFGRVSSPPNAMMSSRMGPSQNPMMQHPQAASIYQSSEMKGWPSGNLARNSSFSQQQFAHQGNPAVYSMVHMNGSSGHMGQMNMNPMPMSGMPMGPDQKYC", "test": "NCOA3 GAL4-fusion reporter inhibition – cell-based, luminescence, quadruplicate, confirmation (AID 588792;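 active means mean inhibition over 43.08%, the solvent-only control mean plus 3 SD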;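 further: 0% = DMSO treated cells and 100% = gossypol at 36 µM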)", "conditions": "HEK293 GAL4-SRC3 luciferase reporter, at 3.6 µM, active compounds read high", "values": [
      {"smiles": "CC(=O)c1c(C)n(-c2ccc(Br)cc2)c2ccc(O)cc12", "inhibition": "53.3% (active)"},
      {"smiles": "Cc1cc(C)nc(/N=C(\\N)Nc2ccccc2-c2ccccc2)n1", "inhibition": "-12%"},
      {"smiles": "C=CC[C@@H](CC(=O)N(CCO)Cc1ccccc1)C(=O)N[C@@H](C)COC(=O)[C@@H](CC=C)Cc1ccc(F)cc1", "inhibition": "5.89%"},
      {"smiles": "NC(=O)CC(NC(=O)c1cccc(Br)c1)c1ccc(NC2CCN(Cc3ccccc3)CC2)c([N+](=O)[O-])c1", "note": "(stereo not given)", "inhibition": "-3.11%"},
      {"smiles": "C=C[C@@H]1c2c(F)cccc2N(S(=O)(=O)c2ccc(C)cc2)[C@H](c2ccc(OC(C)=O)cc2)C1(C#N)C#N", "inhibition": "10.4%"},
      {"smiles": "CC1=C/C(=N\\OS(=O)(=O)c2ccccc2)C(C)=CC1=O", "inhibition": "19.7%"},
      {"smiles": "COc1ccc(C(=O)C2CCCN(Cc3cccn3-c3ccccn3)C2)c(C)c1", "note": "(stereo not given)", "inhibition": "26.1%"},
      {"smiles": "Nc1cccc2c1C(=O)N(C(=O)c1cccc(S(=O)(=O)N3CCCCCC3)c1)C2=O", "inhibition": "1.95%"},
      {"smiles": "COc1ccc(/C=C/C(=O)C23CC4CC(CC(C4)C2)C3)cc1CN1CCOCC1", "inhibition": "22.6%"},
      {"smiles": "COc1ccc(CNC(=O)c2ccc(Cl)c(S(=O)(=O)N3CCOCC3)c2)cc1OC", "inhibition": "12.8%"},
      {"smiles": "FC(F)(F)c1cccc(-c2nc3nc(Cl)c(Cl)nc3[nH]2)c1", "inhibition": "-12%"},
      {"smiles": "Cc1ccc(S(=O)(=O)N2CCOCC2)cc1C(=O)Nc1cc(S(=O)(=O)N2CCCCC2)ccc1O", "inhibition": "-2.21%"},
      {"smiles": "O=C(O)c1cc(NS(=O)(=O)c2ccc(N3CCOCC3)c([N+](=O)[O-])c2)cc(C(=O)O)c1", "inhibition": "1.8%"},
      {"smiles": "Cc1ccc(NS(=O)(=O)c2ccc(OCC(=O)NCc3ccncc3)cc2)cc1", "inhibition": "8.87%"},
      {"smiles": "Cc1ccc(C(=O)C[n+]2ccc(Cc3ccccc3)cc2)cc1", "inhibition": "-4.6%"},
      {"smiles": "Cc1noc(C)c1CN1C(=O)NC2(CCCCCCC2)C1=O", "inhibition": "0.62%"},
      {"smiles": "COc1ccc(CN(Cc2cccn2C)S(=O)(=O)c2ccc(C)cc2)cc1", "inhibition": "1.22%"},
      {"smiles": "COc1ccc(C(C(=O)NC2CCCCC2)N(C(=O)CCl)c2ccc(Cl)cc2)cc1", "note": "(stereo not given)", "inhibition": "54.1% (active)"},
      {"smiles": "O=C(NCc1ccccc1)c1c(Cl)nc(Cl)c(Cl)c1Cl", "inhibition": "42.1%"},
      {"smiles": "COc1ccc2nc(C)cc(SCC(=O)N/N=C/c3ccc(O)cc3O)c2c1", "inhibition": "24.1%"},
      {"smiles": "COc1ccc(C(=O)Nc2nc(-c3ccccn3)cs2)cc1S(=O)(=O)N1CCOCC1", "inhibition": "18.3%"},
      {"smiles": "CCc1nc2ccccc2c(=O)n1NCCc1ccccc1", "inhibition": "-4.18%"},
      {"smiles": "O=C(NCc1ccc(Cl)cc1)c1cccc(NC(=O)c2ccccc2)c1", "inhibition": "-5.52%"},
      {"smiles": "O=C(N/N=C/c1cc(Br)ccc1OC(=O)c1ccc(Br)cc1)c1ccncc1", "inhibition": "20.5%"},
      {"smiles": "Cc1ccccc1NC1=NCC(c2ccc([N+](=O)[O-])cc2)S1", "note": "(stereo not given)", "inhibition": "18%"},
      {"smiles": "COc1cccc(NC(=O)CN(C)C(=O)/C=C/c2cn(-c3ccccc3)nc2-c2ccc(OC)c(OC)c2)c1", "inhibition": "1.39%"},
      {"smiles": "CN1CCN(S(=O)(=O)c2cccc(C(=O)N(C)CC(=O)Nc3ccc(Cl)c(Cl)c3)c2)CC1", "inhibition": "21%"},
      {"smiles": "COc1ccc(N/N=C(/N=Nc2nc(C)cc(=O)[nH]2)c2ccccc2)cc1", "inhibition": "46.6% (active)"},
      {"smiles": "COc1ccc2nc(C(F)(F)Cl)c(C#N)c(N)c2c1", "inhibition": "24%"},
      {"smiles": "CC(=O)Nc1ccc(OCC(O)Cn2c3ccccc3c3ccccc32)c(C)c1", "note": "(stereo not given)", "inhibition": "-0.56%"},
      {"smiles": "N#CCc1c[nH]c2ccc([N+](=O)[O-])cc12", "inhibition": "24%"},
      {"smiles": "COc1ccc(NC(=O)c2oc3ccc(S(=O)(=O)N4CCC5(CC4)OCCO5)cc3c2C)cc1", "inhibition": "5.45%"},
      {"smiles": "CCN(c1ccccc1)S(=O)(=O)c1ccc(C(=O)Nc2nnc(-c3ccco3)o2)cc1", "inhibition": "8.7%"},
      {"smiles": "O=C(Nc1ccc(OC(F)(F)F)cc1)Nc1cccc([N+](=O)[O-])c1", "inhibition": "-15.5%"},
      {"smiles": "CCN(C(=O)COC(=O)/C(=C/c1ccccc1)n1nnnc1C)C1CCCCC1", "inhibition": "26.9%"},
      {"smiles": "O=C(COc1ccc(Cl)cc1)NCc1nnc(SCC(=O)NC2CCCCC2)o1", "inhibition": "3.51%"},
      {"smiles": "Cc1cc(C)n(Cc2ccc(NC(=O)c3ccc(COc4ccccc4Br)cc3)cc2)n1", "inhibition": "-0.48%"},
      {"smiles": "Cc1ccsc1/C=N/NC(=O)CNC(=O)c1ccccc1", "inhibition": "-11.5%"},
      {"smiles": "O=C(NCc1cccs1)C1CCN(S(=O)(=O)c2ccccc2F)CC1", "inhibition": "0.65%"},
      {"smiles": "Cc1ccc(N=Nc2ccc3ccccc3c2O)cc1", "inhibition": "30.8%"}
    ]},
    {"system": "transactivating tegument protein VP16 (Human herpesvirus 1), Gal4-VP16 luciferase reporter", "test": "repression of VP16-driven luciferase reporter – cell-based, luminescence, high throughput, counter-screen for SRC3 inhibitor project (AID 588794)", "conditions": "mammalian cells, at 3.6 µM, active compounds read high", "values": [
      {"smiles": "CC(=O)c1c(C)n(-c2ccc(Br)cc2)c2ccc(O)cc12", "inhibition": "30.8% (active)"},
      {"smiles": "Cc1cc(C)nc(/N=C(\\N)Nc2ccccc2-c2ccccc2)n1", "inhibition": "13.4%"},
      {"smiles": "C=CC[C@@H](CC(=O)N(CCO)Cc1ccccc1)C(=O)N[C@@H](C)COC(=O)[C@@H](CC=C)Cc1ccc(F)cc1", "inhibition": "-1.92%"},
      {"smiles": "NC(=O)CC(NC(=O)c1cccc(Br)c1)c1ccc(NC2CCN(Cc3ccccc3)CC2)c([N+](=O)[O-])c1", "note": "(stereo not given)", "inhibition": "-4.06%"},
      {"smiles": "C=C[C@@H]1c2c(F)cccc2N(S(=O)(=O)c2ccc(C)cc2)[C@H](c2ccc(OC(C)=O)cc2)C1(C#N)C#N", "inhibition": "3.61%"},
      {"smiles": "CC1=C/C(=N\\OS(=O)(=O)c2ccccc2)C(C)=CC1=O", "inhibition": "9.07%"},
      {"smiles": "COc1ccc(C(=O)C2CCCN(Cc3cccn3-c3ccccn3)C2)c(C)c1", "note": "(stereo not given)", "inhibition": "9.76%"},
      {"smiles": "Nc1cccc2c1C(=O)N(C(=O)c1cccc(S(=O)(=O)N3CCCCCC3)c1)C2=O", "inhibition": "-5.22%"},
      {"smiles": "COc1ccc(/C=C/C(=O)C23CC4CC(CC(C4)C2)C3)cc1CN1CCOCC1", "inhibition": "6.66%"},
      {"smiles": "COc1ccc(CNC(=O)c2ccc(Cl)c(S(=O)(=O)N3CCOCC3)c2)cc1OC", "inhibition": "27.5%"},
      {"smiles": "FC(F)(F)c1cccc(-c2nc3nc(Cl)c(Cl)nc3[nH]2)c1", "inhibition": "31.5% (active)"},
      {"smiles": "Cc1ccc(S(=O)(=O)N2CCOCC2)cc1C(=O)Nc1cc(S(=O)(=O)N2CCCCC2)ccc1O", "inhibition": "-4.27%"},
      {"smiles": "O=C(O)c1cc(NS(=O)(=O)c2ccc(N3CCOCC3)c([N+](=O)[O-])c2)cc(C(=O)O)c1", "inhibition": "-5.01%"},
      {"smiles": "Cc1ccc(NS(=O)(=O)c2ccc(OCC(=O)NCc3ccncc3)cc2)cc1", "inhibition": "6.6%"},
      {"smiles": "Cc1ccc(C(=O)C[n+]2ccc(Cc3ccccc3)cc2)cc1", "inhibition": "14.8%"},
      {"smiles": "Cc1noc(C)c1CN1C(=O)NC2(CCCCCCC2)C1=O", "inhibition": "-10.4%"},
      {"smiles": "COc1ccc(CN(Cc2cccn2C)S(=O)(=O)c2ccc(C)cc2)cc1", "inhibition": "-4.15%"},
      {"smiles": "COc1ccc(C(C(=O)NC2CCCCC2)N(C(=O)CCl)c2ccc(Cl)cc2)cc1", "note": "(stereo not given)", "inhibition": "24.8%"},
      {"smiles": "O=C(NCc1ccccc1)c1c(Cl)nc(Cl)c(Cl)c1Cl", "inhibition": "21.9%"},
      {"smiles": "COc1ccc2nc(C)cc(SCC(=O)N/N=C/c3ccc(O)cc3O)c2c1", "inhibition": "18.7%"},
      {"smiles": "COc1ccc(C(=O)Nc2nc(-c3ccccn3)cs2)cc1S(=O)(=O)N1CCOCC1", "inhibition": "-11.1%"},
      {"smiles": "CCc1nc2ccccc2c(=O)n1NCCc1ccccc1", "inhibition": "2.67%"},
      {"smiles": "O=C(NCc1ccc(Cl)cc1)c1cccc(NC(=O)c2ccccc2)c1", "inhibition": "26.9%"},
      {"smiles": "O=C(N/N=C/c1cc(Br)ccc1OC(=O)c1ccc(Br)cc1)c1ccncc1", "inhibition": "28%"},
      {"smiles": "Cc1ccccc1NC1=NCC(c2ccc([N+](=O)[O-])cc2)S1", "note": "(stereo not given)", "inhibition": "-2.52%"},
      {"smiles": "COc1cccc(NC(=O)CN(C)C(=O)/C=C/c2cn(-c3ccccc3)nc2-c2ccc(OC)c(OC)c2)c1", "inhibition": "-9.23%"},
      {"smiles": "CN1CCN(S(=O)(=O)c2cccc(C(=O)N(C)CC(=O)Nc3ccc(Cl)c(Cl)c3)c2)CC1", "inhibition": "17.9%"},
      {"smiles": "COc1ccc(N/N=C(/N=Nc2nc(C)cc(=O)[nH]2)c2ccccc2)cc1", "inhibition": "30.7% (active)"},
      {"smiles": "COc1ccc2nc(C(F)(F)Cl)c(C#N)c(N)c2c1", "inhibition": "-0.89%"},
      {"smiles": "CC(=O)Nc1ccc(OCC(O)Cn2c3ccccc3c3ccccc32)c(C)c1", "note": "(stereo not given)", "inhibition": "-0.54%"},
      {"smiles": "N#CCc1c[nH]c2ccc([N+](=O)[O-])cc12", "inhibition": "20%"},
      {"smiles": "COc1ccc(NC(=O)c2oc3ccc(S(=O)(=O)N4CCC5(CC4)OCCO5)cc3c2C)cc1", "inhibition": "8.97%"},
      {"smiles": "CCN(c1ccccc1)S(=O)(=O)c1ccc(C(=O)Nc2nnc(-c3ccco3)o2)cc1", "inhibition": "9.19%"},
      {"smiles": "O=C(Nc1ccc(OC(F)(F)F)cc1)Nc1cccc([N+](=O)[O-])c1", "inhibition": "1.65%"},
      {"smiles": "CCN(C(=O)COC(=O)/C(=C/c1ccccc1)n1nnnc1C)C1CCCCC1", "inhibition": "27%"},
      {"smiles": "O=C(COc1ccc(Cl)cc1)NCc1nnc(SCC(=O)NC2CCCCC2)o1", "inhibition": "3.49%"},
      {"smiles": "Cc1cc(C)n(Cc2ccc(NC(=O)c3ccc(COc4ccccc4Br)cc3)cc2)n1", "inhibition": "20.2%"},
      {"smiles": "Cc1ccsc1/C=N/NC(=O)CNC(=O)c1ccccc1", "inhibition": "-7.26%"},
      {"smiles": "O=C(NCc1cccs1)C1CCN(S(=O)(=O)c2ccccc2F)CC1", "inhibition": "-0.48%"},
      {"smiles": "Cc1ccc(N=Nc2ccc3ccccc3c2O)cc1", "inhibition": "17.5%"}
    ]}
  ]
}
